This is an account of results in PubChem BioAssay AID1063 (University of Pittsburgh Molecular Library Screening Center, 2008).

In all, about 200,000 compounds went through this assay and about 18,000 (9%) were called active. Cut-off read from the data, not from the text of the source: active = inhibition above about 50%; inactive = the rest. For the sample, actives were picked, then their nearest neighbours and some compounds at random.

The assay is described as follows: antileishmanial activity against promastigotes – primary screen (AID 1063).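 Note: promastigotes grown with compound for 44 hours at 28 °C.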 The settings on record: Leishmania major promastigotes, resazurin fluorescence viability; at 10 µM; hits give high values. A general note: Alamar Blue is a resazurin reagent that responds to reducing activity.
By inhibition is commonly meant the drop in the measured response relative to a control, in per cent. On to `CC(C)Oc1cccc(C(=O)C2CCCN(C3CCOCC3)C2)c1` (stereo not given), for which the inhibition is 93.2% (active).

Regarding `CC(Cc1cccs1)NCc1ccc(Cl)cc1` (stereo not given), the inhibition is 37.3% (inactive). As to `N#CC1=C(N)Oc2c(c(=O)oc3ccccc23)C1c1ccccc1OC(=O)c1cccs1` (stereo not given), the inhibition is 8.6% (inactive). With `O=c1[nH]c(=O)n(-c2ccccc2)c(O)c1C=NC12CN3CN(CN(C3)C1)C2` the figure was -6.09% (inactive). Regarding `CC(C)c1ccc(OCC(=O)N2CCN(C)CC2)c(Br)c1`, the inhibition is 37.9% (inactive). With `O=c1c2ccccc2nc(-c2ccccc2)n1-c1ccccn1` the figure was -4.66% (inactive); with `COc1cc(-n2c(=S)[nH]c3ccc(C)cc3c2=O)c(Cl)cc1Cl`, 43.6% (inactive); with `O=C(Nc1cccc(OC(=O)N2CCCCC2)c1)N1CCOCC1`, 0.65% (inactive). With `Cc1cccc(-n2c(O)c(C=NC34CN5CN(CN(C5)C3)C4)c(=O)[nH]c2=O)c1` the figure was -14.4% (inactive); with `COc1ccccc1N=Nc1c(O)[nH]c(=S)[nH]c1=O`, -4.5% (inactive). As to `CCC(=O)CC(c1ccc([N+](=O)[O-])cc1)c1c(O)c2ccccc2oc1=O` (stereo not given), the inhibition is -15.5% (inactive). With `CN1CCC(N(C)Cc2cccnc2)CC1` the figure was -2.3% (inactive).

`COc1cc(Cn2c(N)c(C(=O)NCc3ccco3)c3nc4ccccc4nc32)cc(OC)c1OC`: the inhibition is 100% (active).

Consider `CC(C)N(CC#CCC1(O)c2ccccc2-c2ccccc21)C(C)C`, for which the inhibition is 2.06% (inactive).

Consider `O=C(Nc1cccc2ccccc12)N1CCC2(CC1)OCCO2`, for which the inhibition was 0.77% (inactive).

As to `C[C@@]1([C@@H](NP(=O)(c2ccccc2)c2ccccc2)c2ccccc2)C[C@H]1CCO`, the inhibition was -1.91% (inactive). With `OC1/C(=C/c2ccc(C(F)(F)F)cc2)N2CCC1CC2` (stereo not given) the figure was 0.72% (inactive).

Take `COC(=O)C(O)(c1ccc(NC(=O)c2ccco2)c(OC)c1)C(F)(F)F` (stereo not given): the inhibition is -2.15% (inactive).

For `CC(C)(C)c1ccc(OC(=O)N2CCCCC2)cc1`, the inhibition was -10.5% (inactive). For the molecule `Cc1c(C(=O)O)cccc1-n1c(C)cc(/C=C2\C(=O)NC(=O)N(c3ccc4c(c3)OCO4)C2=O)c1C`, the inhibition is 2.09% (inactive). With `CN1CCN(Cc2ccccc2C(F)(F)F)CC1` the figure was 0.79% (inactive); with `CN1CCN(Cc2ccc(OC(F)(F)F)cc2)CC1`, 90.4% (active).

For the molecule `COP(=O)(NS(=O)(=O)c1ccccc1)OC`, the inhibition is -6.48% (inactive). With `CC(C)Nc1nc(Cl)nc(NC(C)C)n1` the figure was 24.7% (inactive). On to `O=C(Cc1ccccc1)N1CCN(C2CCCCCC2)CC1`, for which the inhibition is 64.8% (active). `CC(c1ccccc1)(c1ccccc1)c1ccncc1`: the inhibition is 19.2% (inactive). With `CN(C)CC1CCCCC1OC(=O)c1ccc(Cl)c(Cl)c1` (stereo not given) the figure was 56.1% (active); with `CN(C)C(=O)Oc1ccc(OCc2cccc[n+]2C)cc1`, -6.21% (inactive). Consider `O=c1[nH]c(=S)n(C2CC2)c(O)c1/C=N/N1CCOCC1`, for which the inhibition was -5.26% (inactive).

As to `COc1ccccc1N1CCN(C(CNC(=O)Oc2ccccc2)c2cccnc2)CC1` (stereo not given), the inhibition was 90.8% (active). As for `N[C@@H](Cc1c[nH]c2ccccc12)c1nnc(SCc2c(F)cccc2Cl)o1`, the inhibition is -1.59% (inactive).

For `Cc1ccc(-c2cc(C(=O)N3CCC4(CC3)OCCO4)no2)cc1`, the inhibition is 3.46% (inactive). With `CCOC(=O)C1(Cc2ccc(Cl)cc2)CCN(C(C)CCn2cccn2)CC1` (stereo not given) the figure was 80.9% (active); with `CN1CCN(C(=S)SCC(=O)Nc2ccc(Cl)cc2C(=O)c2ccccc2)CC1`, 8.25% (inactive). Regarding `O=C1NC(=O)N(c2ccccc2)C(=O)/C1=C/c1ccc([N+](=O)[O-])s1`, the inhibition is 93.8% (active). In the case of `CC1CCCCN1Cc1cccnc1` (stereo not given), the inhibition is -6.9% (inactive).

Consider `O=C(O)CCn1cc(C=C2C(=O)NC(=S)NC2=O)c(-c2cccc(Br)c2)n1`, for which the inhibition was -7.24% (inactive). For `OCC#CC[N+]1(CC#Cc2ccccc2)CCCC1`, the inhibition is -1.69% (inactive).

Consider `CCOC(=O)C(O)(c1ccc(NC(=O)c2ccco2)c(OC)c1)C(F)(F)F` (stereo not given), for which the inhibition is 73.8% (active). As for `COc1ccc(-c2nn(CCC#N)cc2C(=O)O)cc1`, the inhibition is -0.84% (inactive). As for `O=[N+]([O-])c1ccc(C2C3C(c4ccccc4)=NC4(CCCCC4)N32)cc1` (stereo not given), the inhibition is 19.8% (inactive).

Take `CCN(CC)c1ccc([N+](=O)[O-])c2cccnc12`: the inhibition was 9.8% (inactive).

`CCc1nnc(NS(=O)(=O)c2ccc(N=Cc3c(O)n(-c4ccccc4)c(=O)[nH]c3=O)cc2)s1`: the inhibition was -1.81% (inactive). Regarding `C[N+]1(C)CCOC(O)(c2ccc(-c3ccc(C4(O)C[N+](C)(C)CCO4)cc3)cc2)C1` (stereo not given), the inhibition was 20.9% (inactive).

In the case of `O=C(COc1ccc2ccccc2c1)N1CCN(Cc2ccncc2)CC1`, the inhibition was 44.3% (inactive). Consider `c1cncc(CNCCc2c[nH]c3ccccc23)c1`, for which the inhibition was 22.7% (inactive). For `O=C(C1CC(=O)N(C2CCCC2)C1)N1CCC2(CC1)OCCO2` (stereo not given), the inhibition is -6.1% (inactive).

Regarding `O=C(COC(=O)Cc1ccccc1)Nc1ccc(F)cc1`, the inhibition is 0.24% (inactive). For `Cn1c(O)c(C=NCCN2CCNCC2)c(=O)n(C)c1=O`, the inhibition was -6.59% (inactive). `Cc1cccc(OP(=O)(Oc2cccc(C)c2)OC(c2ccccc2)C(F)(F)F)c1` (stereo not given): the inhibition is 57.8% (active).

With `O=C(Cn1c(=O)n(CC2CS2)c2ccccc21)N1CCCCC1` (stereo not given), the inhibition is 2.59% (inactive). Take `COc1ccc(C(=O)C2CCCN(Cc3ccc(C)s3)C2)cc1OC` (stereo not given): the inhibition was 89.4% (active).

For `COc1ccc(C2N3CC(C)(C)CN23)cc1` (stereo not given), the inhibition was -5.78% (inactive). With `C=CCN1C(=O)C2(C(C(=O)OCC)=C(N)Oc3c2c(=O)oc2ccccc32)c2ccccc21` (stereo not given) the figure was -6.93% (inactive). For `CCC(=NCCc1ccccc1)c1c(O)n(C2CCCCC2)c(=O)[nH]c1=O`, the inhibition is 21% (inactive). With `CCN1CCN(c2ccc([N+](=O)[O-])cc2C#N)CC1` the figure was 3.77% (inactive); with `Cc1ccc(-n2c(C)cc(/C=C3\C(=O)NC(=O)N(C)C3=O)c2C)cc1C`, 58% (active).

In the case of `Cc1ccc(-n2c(-c3ccc([N+](=O)[O-])cc3)nc3ccccc3c2=O)cc1`, the inhibition was 0.86% (inactive). With `COC(=O)COc1cc(C)cc2oc(=O)c3c(c12)CCCC3` the figure was -6.35% (inactive). With `COc1ccc(CN2CCN(c3ccccc3F)CC2)c(OC)c1`, the inhibition was 9.36% (inactive).
